About 83,000 compounds went through this panel and 20% of them were active in at least one assay; those are over-represented in the sample as a whole.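 Step 1: grow cells in 96-well plates. Step 2: add test compound at a single concentration. Step 3: incubate 48 h. Step 4: record percent growth.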 Active and inactive are the calls of the source. Rule for the calls: active = growth percent below 10; inactive = the rest.
How the values were obtained:
Experiment in all cases: NCI-60 one-dose screen, 48 h (100 = growth as untreated, 0 = no growth, -100 = all killed)
[1] = test system: SR leukemia; settings: 10 µM unless noted
[2] = test system: RPMI-8226 leukemia; settings: 10 µM unless noted
[3] = test system: OVCAR-8 ovarian; settings: 10 µM unless noted
[4] = test system: OVCAR-5 ovarian; settings: 10 µM unless noted
[5] = test system: OVCAR-4 ovarian; settings: 10 µM
[6] = test system: IGROV1 ovarian; settings: 10 µM unless noted
[7] = test system: OVCAR-3 ovarian; settings: 10 µM unless noted
[8] = test system: HS 578T breast; settings: 10 µM unless noted
[9] = test system: NCI/ADR-RES ovarian; settings: 10 µM unless noted
[10] = test system: T-47D breast; settings: 10 µM unless noted
[11] = test system: BT-549 breast; settings: 10 µM unless noted
[12] = test system: MDA-MB-435 melanoma; settings: 10 µM unless noted
[13] = test system: SW-620 colon; settings: 10 µM unless noted
[14] = test system: MCF7 breast; settings: 10 µM unless noted
[15] = test system: HCT-116 colon; settings: 10 µM unless noted
[16] = test system: HCC-2998 colon; settings: 10 µM unless noted
[17] = test system: KM12 colon; settings: 10 µM unless noted

Measured: growth

COc1ncc(-c2ccc3nccc(C#CCCCCC(=O)NO)c3c2)cc1NS(=O)(=O)c1ccc(F)cc1F
active: [1] -24.5% | [2] -25.1% | [3] -12.8% | [4] 4.43% | [6] -21.6% | [7] -31.6% | [8] -23.8% | [10] -22.6% | [11] -13.2% | [12] -7.72% | [13] -30.9% | [14] 2.33% | [15] -50.3% | [16] 7.27% | [17] 9.84%
inactive: [5] 24.9% | [9] 55.3%

C#C[C@]1(O)CC[C@H]2[C@@H]3CC=C4c5nc(Nc6ccccc6[N+](=O)[O-])sc5CC[C@]4(C)[C@H]3CC[C@@]21C
active: [2] 1.11%
inactive: [1] 30.2% | [3] 85.7% | [4] 70.4% | [5] 84.9% | [6] 67.2% | [7] 65.8% | [8] 21.4% | [9] 75.8% | [10] 41.3% | [11] 34% | [12] 66.1% | [13] 76% | [14] 56.9% | [15] 45.7% | [16] 61.1% | [17] 54.1%

CC1(C)CC(=O)c2c(ccc(C(=O)C[C@@H](N)CO)c2N)O1
inactive: [1] 14.7% | [4] 49.8% | [5] 71.1% | [6] 12.9% | [8] 84.7% | [9] 35% | [10] 29.5% | [12] 39.5% | [17] 11%
active: [2] 0.0254% | [3] 7.69% | [7] 0.385% | [11] -4.27% | [13] 7.17% | [14] 8.5% | [15] 8.56% | [16] -20.4%

COc1ccc(NC(=S)NNc2ccc(-c3ccc(OC)c(OC)c3)nn2)cc1
inactive: [1] 98.1% | [2] 103% | [3] 101% | [4] 103% | [5] 100% | [6] 103% | [7] 110% | [8] 95.8% | [9] 111% | [10] 96.4% | [11] 98.5% | [12] 107% | [13] 102% | [14] 96.5% | [15] 102% | [16] 109% | [17] 104%

Cc1ccc(NC(=O)N[C@@H](Cc2cc(F)cc(F)c2)C(=O)N[C@@H]2C(=O)N3CCC[C@H]3C(=O)N3CCOC[C@H]3C(=O)N[C@@H](C)C(=O)N3C[C@H](C)C[C@H]3C(=O)O[C@H]2C)cc1
inactive: [1] 32% | [2] 23% | [3] 19.8% | [4] 38% | [5] 12.8% | [6] 47.2% | [7] 18.9% | [8] 41.9% | [9] 91.5% | [10] 27% | [11] 19.6% | [12] 21% | [13] 34.5% | [14] 25% | [15] 12.5% | [16] 34.5% | [17] 38.9%

Cc1ccccc1-n1nnc(C(=O)Nc2nc3ccc(F)cc3s2)c1C
inactive: [1] 55.9% | [2] 45% | [3] 73.2% | [4] 82.2% | [5] 10.6% | [6] 75.7% | [7] 57.9% | [8] 73.6% | [9] 60.7% | [10] 18.1% | [11] 36.8% | [12] 59.2% | [13] 85.5% | [14] 65.3% | [15] 46.5% | [16] 78.6% | [17] 72.4%

C[C@]12CCc3nc(Nc4ccccc4)sc3C1=CC[C@@H]1[C@@H]2CC[C@]2(C)/C(=N/NC(N)=S)CC[C@@H]12
active: [2] -1.05% | [7] -21.2% | [10] 9.46% | [15] -46.2%
inactive: [1] 13.1% | [3] 56.9% | [4] 91.5% | [5] 35.9% | [6] 69.1% | [8] 55.9% | [9] 53.6% | [11] 35.4% | [12] 30.8% | [13] 18.2% | [14] 24.3% | [16] 84.9% | [17] 33.5%

Cc1cccc(C[C@H](NC(=O)Nc2ccc(Cl)cc2F)C(=O)N[C@@H]2C(=O)N3C[C@H](O)C[C@H]3C(=O)N3CCN(C)C[C@H]3C(=O)N[C@@H](C)C(=O)N3C[C@H](C)C[C@H]3C(=O)O[C@H]2C)c1
active: [15] 9.83%
inactive: [1] 45% | [2] 22.6% | [3] 26.9% | [4] 38.8% | [5] 15.4% | [6] 50.7% | [7] 17.2% | [8] 43% | [9] 107% | [10] 21.5% | [11] 17.2% | [12] 22.1% | [13] 42.4% | [14] 23% | [16] 34.5% | [17] 40.5%

Cc1cccc(C[C@H](NC(=O)Nc2ccc(Cl)cc2F)C(=O)N[C@@H]2C(=O)N3C[C@H](O)C[C@H]3C(=O)N3CCCC[C@H]3C(=O)N[C@@H](C)C(=O)N3C[C@H](C)C[C@H]3C(=O)O[C@H]2C)c1
inactive: [1] 11% | [3] 13.5% | [8] 10.9% | [9] 89.9% | [13] 20.7%
active: [2] 6.39% | [4] 6.86% | [5] 7.83% | [6] 9.47% | [7] -26.4% | [10] 5.41% | [11] -9.79% | [12] -5.25% | [14] 6.39% | [15] -31.6% | [16] -49% | [17] -31.4%

Cn1cc(-c2noc(C(=O)c3cn(C)c4ncccc34)n2)c2ccccc21
inactive: [1] 74.9% | [2] 94.5% | [3] 102% | [4] 96.1% | [5] 57.7% | [6] 80.7% | [7] 103% | [8] 88.5% | [9] 92.3% | [10] 46% | [11] 98.3% | [12] 72.9% | [13] 95.5% | [14] 34.8% | [15] 98.7% | [16] 90.6% | [17] 52%

O=C1/C(=C\c2cccn2Cc2ccccc2)c2ccccc2N1c1c(Cl)cccc1Cl
active: [5] -2.5% | [7] 7.01% | [10] -35.7% | [14] 6.23% | [17] 4.07%
inactive: [1] 90.6% | [2] 60.2% | [3] 90.8% | [4] 38.7% | [6] 28.2% | [8] 83.2% | [9] 70.9% | [11] 81% | [12] 91% | [13] 85.7% | [15] 27.1% | [16] 22.1%

O=C1COCCN1c1ccc(Nc2nc(Cl)nc(N3CCOCC3)n2)cc1
inactive: [1] 88.9% | [2] 98.9% | [3] 97.9% | [4] 88.3% | [5] 102% | [6] 103% | [7] 103% | [8] 104% | [9] 97.6% | [10] 88.5% | [11] 97.1% | [12] 99.5% | [13] 105% | [14] 85.5% | [15] 101% | [16] 89.1% | [17] 93.8%

C[n+]1c2ccccc2nc2c(N)cc(N)cc21
inactive: [1] 38.3% | [2] 80.2% | [3] 41.6% | [4] 101% | [5] 72.5% | [6] 70.1% | [7] 15.2% | [8] 55.5% | [9] 92.9% | [10] 54.2% | [11] 46% | [12] 126% | [13] 87.1% | [14] 82.7% | [15] 78.2% | [16] 92.4% | [17] 63.8%

Cc1ccc(NC(=O)N[C@@H](Cc2cc(F)cc(F)c2)C(=O)N[C@@H]2C(=O)N3CCC[C@H]3C(=O)N3CCCC[C@H]3C(=O)N[C@@H](C)C(=O)N3C[C@H](C)C[C@H]3C(=O)O[C@H]2C)cc1
inactive: [1] 31.3% | [2] 20.1% | [3] 18.5% | [4] 34.6% | [5] 11.3% | [6] 45.9% | [7] 19.8% | [8] 35.6% | [9] 34.4% | [10] 19.7% | [11] 19.6% | [12] 18.5% | [13] 35.6% | [14] 23.1% | [15] 11.2% | [16] 24.6% | [17] 37.8%

CC[C@@H]1NC(=O)[C@@H]2CCCCN2C(=O)[C@@H]2CCCN2C(=O)[C@@H](NC(=O)[C@H](Cc2cc(F)cc(F)c2)NC(=O)Nc2ccc(C3CC3)cc2F)[C@H](C)OC(=O)[C@@H]2C[C@@H](C)CN2C1=O
active: [4] -1.92% | [5] 7.84% | [7] 6.44% | [10] 7.13% | [11] 5.79% | [12] 3.08% | [15] 4.17% | [16] -14.1%
inactive: [1] 15.1% | [2] 12.8% | [3] 13.2% | [6] 28.5% | [8] 20.6% | [9] 14% | [13] 27% | [14] 13.4% | [17] 17%

NS(=O)(=O)c1ccc(CCN2C(=O)/C(=C\c3ccccc3)C=C2c2ccc(Cl)cc2)cc1
inactive: [1] 103% | [2] 98.3% | [3] 98.2% | [4] 99.4% | [5] 95.4% | [6] 91.9% | [7] 96.9% | [8] 93.9% | [9] 107% | [10] 88.9% | [11] 96.4% | [12] 99.8% | [13] 99.2% | [14] 81.2% | [15] 96.5% | [16] 105% | [17] 99%

c1cc2ccc1CNCCN1CCNCc3ccc(cc3)Oc3ccc(cc3)CNCCN(CCNCc3ccc(cc3)O2)CCNCc2ccc(cc2)Oc2ccc(cc2)CNCC1
active: [1] -40.1% | [2] -49% | [3] -7.54% | [4] -55.1% | [5] -77.6% | [6] -64.3% | [7] -94.6% | [8] -48.7% | [10] -64.5% | [12] -96.3% | [13] -75.5% | [14] -75.4% | [15] -89.7% | [16] -87.8% | [17] -88.6%
inactive: [9] 103% | [11] 82.1%

— PubChem BioAssay (NCI)
